For the assay, the target named is Solute carrier family 2, facilitated glucose transporter member 1 (Homo sapiens) (UniProt P11166). In words: ST_JUDE_LEISH: Cytotoxicity at 2uM final concentration against transgenic Leishmania Mexicana promastigotes LmGLUT1 that are glucose transport deficient and complemented with the human glucose transporter GLUT1. Activity is measured by DNA content using SYBR green in vitro. In kind it is functional.
Sequence of Solute carrier family 2, facilitated glucose transporter member 1 (Homo sapiens) (P11166 whole entry): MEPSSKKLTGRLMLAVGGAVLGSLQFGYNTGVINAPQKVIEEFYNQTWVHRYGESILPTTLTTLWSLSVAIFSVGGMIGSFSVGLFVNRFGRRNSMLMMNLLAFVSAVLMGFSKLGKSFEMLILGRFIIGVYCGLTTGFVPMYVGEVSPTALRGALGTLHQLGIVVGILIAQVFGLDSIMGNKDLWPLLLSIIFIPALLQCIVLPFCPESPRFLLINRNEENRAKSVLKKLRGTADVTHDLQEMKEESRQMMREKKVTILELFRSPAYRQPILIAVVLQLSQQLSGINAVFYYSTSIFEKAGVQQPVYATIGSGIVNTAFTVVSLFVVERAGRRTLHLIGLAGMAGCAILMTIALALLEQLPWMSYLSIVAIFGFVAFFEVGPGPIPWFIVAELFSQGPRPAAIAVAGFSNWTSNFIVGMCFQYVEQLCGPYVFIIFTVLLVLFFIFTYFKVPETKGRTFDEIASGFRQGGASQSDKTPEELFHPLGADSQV
Broadly, the inhibition is the change of the read-out against control, counted positive when it falls. Take `COc1cccc2cc(C(=O)N[C@@H](CC(C)C)C(=O)N[C@H](C=NNC(=O)OC(C)(C)C)CC(C)C)oc12`: the inhibition was determined as 2.6%. As for `COC(=O)C(c1ccc(NC(=O)[C@H](CC(C)C)NC(=O)OC(C)(C)C)cc1)c1ccc(NC(=O)[C@H](CC(C)C)NC(=O)OC(C)(C)C)cc1`, the figure is -0.28%; as for `O=C(NCc1cccc(Cl)c1)c1ccc(CNC2CCN(Cc3ccccc3)CC2)cc1`, -1.21%; as for `Nc1c2ccccc2nc2cc(C(F)(F)F)ccc12`, 2.83%. The same measure for `COc1ccc2nc(SC(C)C(=O)c3c[nH]c4ccccc34)[nH]c2c1` (stereo not drawn): 2.5%; for `COc1ccc(CN(C)Cc2ccc(NC(=O)c3cccc4c(=O)c5cccc(C)c5[nH]c34)cc2)cc1OC`: 4.59%; for `O=C(NCCc1ccc(Cl)c(Cl)c1)[C@@H]1CCCN1C(=O)c1ccc(O)c(-c2ccc(Cl)c(Cl)c2)c1`: -1.56%. Consider `CC(=O)CCc1ccc(OCCN(Cc2ccccc2C(F)(F)F)c2ccc(C#N)c(C(F)(F)F)c2)cc1`, for which the inhibition worked out at 3.66%. For `CN1CCN(c2ccnc3ccc(NC(=O)Nc4ccc(-c5ccncc5)c(C(F)(F)F)c4)cc23)CC1`, the inhibition came out at 11.3%. Regarding `COc1ccc(C2CC(c3cccs3)=NN2C(=O)c2ccco2)cc1OC` (stereo not drawn), the inhibition was determined as 5.38%. The same measure for `COc1cc2nc(NCC3CCN(c4nc(N)c5cc(OC)c(OC)cc5n4)CC3)nc(N)c2cc1OC`: 3.62%; for `CCOc1cc(C(=O)NC2CCN(Cc3ccccc3)CC2)ccc1-c1nc2cc(Cl)c(Cl)cc2[nH]1`: 2.82%; for `COc1cc2nc(N(C)Cc3cc4c(Cl)cccc4s3)nc(N)c2cc1OC`: -0.54%. The same measure for `CC(=O)Nc1ccc(S(=O)(=O)Nc2ccc(Nc3nc(C)cc(N4CCCCC4)n3)cc2)cc1`: 5.51%; for `Cc1cccc(C)c1OC(=O)C(C)C(O)C1(Sc2ccccc2)CCN(C)CC1` (stereo not drawn): 5.2%. Take `COc1ccc(NC(=O)CCNc2cc(C)nc(NCCOc3ccccc3)n2)cc1`: the inhibition came to 2.22%. As for `CNC(=O)c1cncc(/C=C/c2ccccc2S(N)(=O)=O)c1`, the figure is -0.22%; as for `N#CC(NC(=O)C=Cc1ccccc1)c1ccccc1` (stereo not drawn), -1%; as for `COc1ccc2ncc(F)c(CCN3CCC(NCc4ccc5c(c4)CCO5)CC3)c2n1`, 16.7%. The same measure for `O=C(N[C@H]1CCN(Cc2ccc(OCCN3CCNCC3)c(Cl)c2)C1)c1ccc(Cl)c(Cl)c1`: -1.27%; for `CCOC(=O)c1ccc(NC(=O)Nc2ccc(-c3ccc(-c4nc5ccccc5[nH]4)cc3)cc2)cc1`: 3.64%; for `CC(C)C(=O)ONC1=NC(C)(C)N(OCCCOc2cc(Cl)c(Cl)cc2Cl)C(NOC(=O)C(C)C)=N1`: -0.37%. In the case of `COC(=O)c1cc(C(O)CNC(C)CCCc2ccccc2)ccc1O` (stereo not drawn), the inhibition worked out at 0.96%.

These data come from ChEMBL document CHEMBL3433997, “St. Jude Leishmania screening dataset” (2016).
